The values below come from PubChem BioAssay AID602329 (Broad Institute, 2012).

The campaign covered roughly 360,000 compounds. About 510 (0.14%) were called active. The full list was thinned out, with actives kept by preference. Unmarked numbers belong to inactive results.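 The calls were made as follows: active = mean normalized replicate activity at least 40 and at least half of replicates scoring 40 or more; inconclusive = only one of the two criteria met; inactive = mean below 40 and under half of replicates reaching 40.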

Sequence of DNA repair and recombination protein RAD54-like (Homo sapiens) (Q92698 whole entry, looked up): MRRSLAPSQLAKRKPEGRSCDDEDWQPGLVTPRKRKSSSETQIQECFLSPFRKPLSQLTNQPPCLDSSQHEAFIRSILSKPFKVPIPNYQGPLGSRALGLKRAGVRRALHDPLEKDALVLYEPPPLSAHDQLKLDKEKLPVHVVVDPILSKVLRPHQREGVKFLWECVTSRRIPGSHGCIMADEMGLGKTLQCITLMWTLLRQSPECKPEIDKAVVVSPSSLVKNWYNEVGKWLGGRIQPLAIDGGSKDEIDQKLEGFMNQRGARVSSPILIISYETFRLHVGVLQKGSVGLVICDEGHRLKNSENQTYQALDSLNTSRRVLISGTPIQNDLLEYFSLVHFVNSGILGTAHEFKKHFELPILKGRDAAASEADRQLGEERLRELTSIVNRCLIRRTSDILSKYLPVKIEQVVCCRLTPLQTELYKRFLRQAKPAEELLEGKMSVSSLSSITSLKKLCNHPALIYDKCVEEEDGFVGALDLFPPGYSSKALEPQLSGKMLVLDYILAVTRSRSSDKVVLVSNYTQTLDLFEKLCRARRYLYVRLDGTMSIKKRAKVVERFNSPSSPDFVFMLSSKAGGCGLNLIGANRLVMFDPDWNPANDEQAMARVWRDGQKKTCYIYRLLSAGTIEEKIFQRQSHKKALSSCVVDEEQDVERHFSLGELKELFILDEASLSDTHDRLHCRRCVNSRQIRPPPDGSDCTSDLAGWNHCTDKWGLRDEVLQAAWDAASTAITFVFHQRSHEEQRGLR

The assay has as its target DNA repair and recombination protein RAD54-like (Homo sapiens) (UniProt Q92698). The assay is described as follows: RAD54 Holliday junction migration blockers – biochemical, fluorescence, single point, primary screen (AID 602329).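 Also: 0% = median of neutral control wells and 100% = median of positive control wells; inhibitors cause a drop in the FAM fluorescence signal.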 The conditions noted are these: RAD54 Holliday junction branch migration, FAM/BHQ fluorescence; at 10.4 µM; active compounds read high.
Usually inhibition stands for the change of the read-out against control, counted positive when it falls. As for `O=C(Nc1ccc(F)cc1)N1CCCCN2[C@H](CO)[C@H](c3ccc(-c4ccncc4)cc3)[C@@H]2C1`, the inhibition was -8.07%. Next, `C[N+](C)(CCCCCC[N+](C)(C)CCCN1C(=O)c2cccc3cccc(c23)C1=O)CCCN1C(=O)c2cccc3cccc(c23)C1=O`: 115% (active). Next, `C[C@@H]1CCCCO[C@@H](CN(C)C(=O)c2ccccc2)[C@@H](C)CN([C@@H](C)CO)C(=O)c2cc(NS(=O)(=O)c3ccccc3)ccc2O1`: -0.712%. As for `OC[C@@H]1[C@H](c2ccc(C3=CCCC3)cc2)[C@H]2CN(Cc3ccncc3)CCCCN12`, the figure is 1.55%; as for `C[C@@H]1CN([C@H](C)CO)C(=O)c2cccc(NS(=O)(=O)c3ccc(F)cc3)c2O[C@@H]1CN(C)S(=O)(=O)c1ccccc1`, 2.48%. On to `N#C[C@@H]1[C@H](c2ccc(C#CC3CCCCC3)cc2)[C@@H](CO)N1S(=O)(=O)c1ccccc1`, for which the inhibition is 1.51%. In the case of `C[C@H](O)C#Cc1cnc2c(c1)C(=O)N([C@H](C)CO)C[C@@H](C)[C@@H](CN(C)C(=O)Nc1ccc(C(F)(F)F)cc1)O2`, the inhibition was -3.33%. As for `COc1ccc(NC(=O)N(C)C[C@H]2OCCCC[C@@H](C)Oc3ccc(NC(=O)c4ccncc4)cc3C(=O)N([C@@H](C)CO)C[C@H]2C)cc1`, the figure is 2.64%. With `C[C@@H]1CN([C@H](C)CO)C(=O)c2cccc(NS(=O)(=O)c3ccc(Cl)cc3)c2O[C@@H]1CN(C)Cc1ccc(Cl)c(Cl)c1`, the inhibition was -2.03%. Next, `C[C@@H]1CN([C@H](C)CO)C(=O)c2cc(NC(=O)CCCN(C)C)ccc2O[C@H]1CN(C)S(=O)(=O)c1ccc(Cl)cc1`: 3.22%. As for `C[C@@H]1CN([C@H](C)CO)S(=O)(=O)c2ccc(C3=CCCC3)cc2O[C@@H]1CN(C)C(=O)C1CCC1`, the figure is -3.7%. As for `COc1ccc(/C=C(\NC(=O)c2ccccc2)C(=O)NCCN2CCOCC2)cc1OC`, the inhibition is -3.48%.

On to `O=C([C@H]1[C@H](CO)[C@H]2Cn3c(ccc(C4=CCCCC4)c3=O)[C@@H]1N2)N1CCCCC1`, for which the inhibition is -7.2%.

Take `CCn1c(=N)c(C(=O)NCCCOC)cc2c(=O)n3cccc(C)c3nc21`: the inhibition was 50.9% (active). As for `C[C@H](CO)N1C[C@H](C)[C@H](CN(C)S(=O)(=O)c2cccs2)Oc2c(NS(=O)(=O)c3ccc(Cl)cc3)cccc2C1=O`, the figure is 3.72%; as for `C[C@@H]1CN([C@@H](C)CO)C(=O)c2cc(NC(=O)Nc3ccc(C(F)(F)F)cc3)ccc2O[C@@H](C)CCCCO[C@H]1CN(C)C(=O)c1ccccc1`, -3.03%; as for `Cc1noc(C)c1NC(=O)Nc1cccc2c1O[C@@H](CN(C)Cc1ccc3c(c1)OCO3)[C@@H](C)CN([C@@H](C)CO)C2=O`, 7.78%. Take `COc1ccccc1-c1ccc2n(c1=O)C[C@H]1[C@H](CO)[C@@H](C(=O)N[C@@H](C)c3ccccc3)[C@@H]2N1C`: the inhibition is -1.98%. Next, `CN1C(=O)c2cc(NS(=O)(=O)c3ccccc3F)ccc2OC[C@@H]2O[C@@H](CC(=O)NC3Cc4ccccc4C3)CC[C@@H]21`: -2.97%; `CCCC#Cc1cnc2c(c1)C(=O)N([C@H](C)CO)C[C@@H](C)[C@@H](CN(C)C(=O)Nc1ccccc1F)O2`: -0.939%; `Cc1cc2oc3ccc(NCCC4CCCN4C)cc3c(=O)c2cc1C` (stereo not drawn): 102% (active). Consider `CC(C)NC(=O)Nc1ccc2c(c1)C(=O)N([C@@H](C)CO)C[C@@H](C)[C@H](CN(C)C(=O)NC1CCCCC1)O2`, for which the inhibition was -6.48%.

Turning to `Cc1ccc(S(=O)(=O)N(C)C[C@H]2OCCCC[C@H](C)Oc3ccc(NS(=O)(=O)c4c(C)noc4C)cc3C(=O)N([C@H](C)CO)C[C@@H]2C)cc1`, the inhibition was 3.91%. As for `CC(C)NC(=O)N(C)C[C@H]1OCCCC[C@H](C)Oc2ccc(NC(=O)Nc3ccc4c(c3)OCO4)cc2C(=O)N([C@H](C)CO)C[C@@H]1C`, the figure is -0.838%. Next, `CCC(=O)N1C[C@H](C)[C@H](OC)CN(C)C(=O)c2ccc(NC(=O)c3cnccn3)cc2OC[C@@H]1C`: -7.7%. As for `C[C@@H]1CN([C@@H](C)CO)S(=O)(=O)c2ccc(-c3ccccc3F)cc2O[C@H]1CN(C)Cc1cncnc1`, the figure is -6.21%.

For `Cc1ccc(-n2c(=O)c(C#N)cc3c(=O)n4ccccc4nc32)cc1C`, the inhibition is -1.05%. As for `CC(C)C(=O)Nc1ccc2c(c1)C(=O)N(C)[C@H]1CC[C@H](CC(=O)NCc3ccc(F)cc3)O[C@H]1CO2`, the figure is 7.1%. As to `O=C(C[C@@H]1C=C[C@@H](NC(=O)c2cccnc2)[C@H](CO)O1)NCCN1CCCCC1`, the inhibition was 0.617%.

As to `CC(=O)N1[C@H](CO)[C@@H](c2ccccc2)[C@@H]1CN(CC(C)C)C(=O)c1ccccn1`, the inhibition was -0.684%. As for `COCc1cn(CC[C@@H]2CC[C@@H](NC(=O)Nc3ccc(C(F)(F)F)cc3)[C@H](CO)O2)nn1`, the figure is -5.23%; as for `C[C@H](CO)N1C[C@H](C)[C@H](CN(C)C)Oc2ncc(-c3ccncc3)cc2C1=O`, 8.42%. As to `O=C(C[C@@H]1C[C@@H]2c3cc(NC(=O)Cc4ccncc4)ccc3O[C@@H]2[C@H](CO)O1)NCc1cccc(F)c1`, the inhibition is -0.719%. `COc1ccc(CN(C)C[C@@H]2Oc3ccc(NC(=O)Nc4ccc(OC)cc4)cc3C(=O)N([C@H](C)CO)C[C@H]2C)cc1`: the inhibition is 67.3% (active). Take `CCN(CC)CCNc1ccc(Cl)cc1[N+](=O)[O-]`: the inhibition is 7.16%. As for `Cc1noc(C)c1NC(=O)N(C)C[C@H]1Oc2ccc(NS(=O)(=O)c3ccc(Cl)cc3)cc2CC(=O)N([C@H](C)CO)C[C@@H]1C`, the figure is -4.2%; as for `Cc1ccc(S(=O)(=O)N(C)C[C@H]2Oc3ccc(NC(=O)C4CC4)cc3C(=O)N([C@H](C)CO)C[C@H]2C)cc1`, 8.82%.

With `CCC(=O)N1C[C@H](C)[C@H](OC)CN(C)C(=O)c2ccc(NC(=O)Nc3ccccc3)cc2OC[C@H]1C`, the inhibition is -3.3%. Next, `C[C@@H]1CN([C@@H](C)CO)C(=O)c2cc(NS(=O)(=O)c3ccccc3)ccc2O[C@@H](C)CCCCO[C@H]1CN(C)C(=O)C1CCCCC1`: -16.2%; `CC1CCN(CCCn2c(SCC(=O)NC3CCCC3)nc3ccccc3c2=O)CC1`: -8.12%. As for `COc1ccc(NC(=O)Nc2ccc3c(c2)CC(=O)N([C@@H](C)CO)C[C@H](C)[C@@H](CN(C)CC2CCCCC2)O3)cc1`, the figure is 3.95%; as for `CCCC#Cc1ccc([C@@H]2[C@H](CO)N3CCCCN(S(=O)(=O)c4ccccc4F)C[C@@H]23)cc1`, 6.77%; as for `COC(=O)C[C@H]1CC[C@H]2[C@H](COc3ccc(NC(=O)C4CC4)cc3C(=O)N2C)O1`, -2.57%. Next, `C[C@H]1CN([C@@H](C)CO)C(=O)c2cc(C#CC3CCCC3)cnc2O[C@@H]1CN(C)C(=O)Cc1ccccn1`: 3.4%; `C[C@@H]1CN([C@@H](C)CO)C(=O)c2cc(-c3ccncc3)cnc2O[C@@H]1CN(C)C(=O)C1CCCCC1`: -1.52%; `CC(=O)Nc1cc(-c2ccc(N3CCN(C)CC3)cc2)cn2c(-c3ccc(F)cc3)cnc12`: 36.5%. For the compound `CCC(=O)N1C[C@@H](C)[C@H](OC)CN(C)C(=O)c2ccc(NC(=O)c3cc(C)on3)cc2OC[C@H]1C`, the inhibition was -6.97%. With `C[C@H]1CN([C@@H](C)CO)C(=O)c2cc(NC(=O)C3CC3)ccc2O[C@@H]1CN(C)S(=O)(=O)c1cn(C)cn1`, the inhibition was -0.446%. Next, `CC(=O)N(C)C[C@@H]1Oc2ncc(-c3ccccc3F)cc2C(=O)N([C@H](C)CO)C[C@@H]1C`: -1.78%. As for `C[C@@H]1CN([C@@H](C)CO)C(=O)Cc2cc(NC(=O)Nc3ccc4c(c3)OCO4)ccc2O[C@@H]1CN(C)S(=O)(=O)c1ccc(Cl)cc1`, the figure is 1.58%; as for `Cc1ccc2[nH]c(=O)c(CC(=O)O)c(-c3ccccc3)c2c1`, -1.43%; as for `C[C@@H]1CN([C@H](C)CO)C(=O)c2cccc(NC(=O)Nc3ccc4c(c3)OCO4)c2O[C@@H]1CN(C)Cc1ccccc1`, -7.8%. Next, `COc1cccc(-c2ccc3n(c2=O)C[C@@H]2[C@@H](CO)[C@H](C(=O)N4CCCCC4)N[C@H]32)c1`: -5.16%. As for `C#Cc1ccc([C@H]2C=C(C(=O)O)O[C@@H](OCC)[C@@H]2CCCO)cc1`, the inhibition was -9.94%. Next, `Cc1cccn2c(=O)c3cc(C#N)c(=O)n(CCCN4CCOCC4)c3nc12`: 56.4% (active). Next, `C[C@@H]1CN([C@@H](C)CO)C(=O)c2cc(-c3ccc(C#N)cc3)cnc2O[C@H]1CN(C)C(=O)CN(C)C`: 5.52%. Next, `Cc1nc2ccccc2c2oc(C(=O)NCCCN3CCC(C)CC3)cc12`: 55.2% (active); `COc1ccc(NC(=O)Nc2ccc3c(c2)CC(=O)N([C@@H](C)CO)C[C@@H](C)[C@@H](CN(C)Cc2ccc(Cl)c(Cl)c2)O3)cc1`: 12.1%. On to `COc1ccc(-c2ccc3c(c2)[C@H]2[C@H](CCN2C(=O)c2ccc4c(c2)OCO4)[C@@H](CO)N3)cc1`, for which the inhibition was -2.22%. As for `CC1CCc2sc3nc(N4CCN(CCO)CC4)n4ncnc4c3c2C1` (stereo not drawn), the figure is 53.7% (active); as for `O=C1c2ccccc2C(=O)c2c1cccc2N1CCN(CCO)CC1`, 84.2% (active); as for `COC(=O)[C@@H]1[C@@H](CO)[C@@H]2Cn3c(ccc(-c4ccccc4)c3=O)[C@@H]2N1C(=O)C1CC1`, -7.82%.

With `COc1ccc(S(=O)(=O)N2CC[C@H]3[C@@H](CO)N(C)c4ccc(C#Cc5ccccc5OC)cc4[C@H]32)cc1`, the inhibition is 17.3%. As for `NC(N)=Nc1nc(-c2ccccc2)c2cc(Cl)ccc2n1`, the figure is 58.9% (active). In the case of `CO[C@H]1CN(C)C(=O)c2cc(NC(=O)C3CC3)ccc2OC[C@H](C)N(CC2CCCC2)C[C@@H]1C`, the inhibition was -8.31%. As for `O=C(C[C@@H]1C=C[C@@H](NC(=O)Nc2cccc(F)c2)[C@H](CO)O1)NCC1CCCCC1`, the figure is -1.32%; as for `CN1CCC[C@@H]1CCO[C@](C)(c1ccccc1)c1ccc(Cl)cc1`, 11.3%; as for `COCC#Cc1cnc2c(c1)C(=O)N([C@H](C)CO)C[C@H](C)[C@H](CN(C)C(=O)Nc1cc(F)ccc1F)O2`, 0.435%.
